Experimental findings from PubChem BioAssay (EPA / NIEHS) are described below.

The source made the active and inactive calls. The calls were made as follows: active = hit-call score of the fitted dose curve at least 0.9, where 1 is the maximum; inactive = score below 0.9.

Read-out in this assay: Pyruvate Dehydrogenase Kinase 4 (PDK4), PDK4 (gene 5166)
In words: LTEA_HepaRG_PDK4: Life Technologies and Expression Analysis (LTEA) Assay for Pyruvate Dehydrogenase Kinase 4 (PDK4) using HepaRG (AID 2283525). To be noted: mRNA level, 48 h; actives raise or lower the signal. The method, then: LTEA_HepaRG is a cell based, multiplexed-readout assay that uses HepaRG, a human liver cell line, with measurements taken at 48 hours after chemical dosing on a 96-well plate.LTEA_HepaRG_PDK4 is one of 102 assay component(s) measured in the LTEA HepaRG cell culture assay. It is a marker of Diseases associated with PDK4 including Platelet Glycoprotein Iv Deficiency and Diabetes Mellitus, Noninsulin-Dependent.Data from the assay component LTEA_HepaRG_PDK4 was analyzed into 1 endpoint. This assay endpoint, LTEA_HepaRG_PDK4, was analyzed with bidirectional fitting relative to DMSO as the negative control and baseline of activity. Using a type of inducible reporter, measures of mRNA induction for gain or loss-of-signal activity can be used to understand regulation of transcription factor activity. To generalize the intended target to other relatable targets, this assay endpoint is annotated to the kinase intended target family, where the subfamily is serine/threonine kinase.
A total of 1060 chemcials from the ToxCast library were tested in eight-point concentration-response experiments. Cell culture and cytotoxicity assays were conducted at Thermo Fisher Scientific's Custom Services facility (Madison, WI). A single lot of human HepaRG cells (Thermo Fisher Scientific, Frederick, MD) was used for the cell culture experiments. 96-well format collagen type I coated plates of human HepaRG cells were prepared using established methods. Briefly, cryopreserved HepaRG cells were thawed, plated at a density of approximately 100,000 cells/well in HepaRG Thaw, Plate, and General Purpose media (HPRG770, Thermo Fisher Scientific), and incubated for 48 hours. 0.5% DMSO was selected as vehicle control to balance the requisite need of DMSO in HepaRG cultures to maintain differentiation (for example, baseline metabolism, proportions of hepatocytes vs. cholangiocytes), while enabling further hepatic receptor pathway activation (for example, PXR and CAR) in response to chemical exposure. 48 hours after plating, the culture medium was replaced with HepaRG Serum-Free Incudtion Media. Cells were exposed to each test chemical in duplicate and maintained in CO2 incubators for another 48 hours. Chemical plates were thawed to room temperature and 200x concentrations of treatment groups were prepared. 8-point conentration-reponse curves were made with the highest exposure at 100 uM, followed by half-log dilutions, all in 0.5% DMSO. Each test plate contained variouse controls, induction positive controls (1mM phenobarbital), cytotoxicity positive controls ([…] aflatoxin B1), vehicle controls (0.5% DMSO), and total lysis controls (0.5% DMSO). Cell morphology images were taken using an Essen IncuCyte FLR automated microscope, with six 96-well plates imaged in about 24 minutes. Images were captured and exported and JPEG files. Spent culture media was transfered to black-well plates for the LDH assay, and remaining media was sorted at -80 C for later use. Cells were treated with RLT buffer and frozen until shipped for gene expression analysis. Total RNA was isolated from the cell suspension in 75 uL of Buffer RLT (Qiagen, Germantown, MD 20874) by Quintiles/Expression Analysis (Durham, NC) using a custom isolation procedure. Total RNA from each plate well was transferred to a preamplification plate. Fluidigm's 96.96 Dynamic ArrayTM (Fluidigm, Amsterdam, the Netherlands) technology was used for gene expression analyses by quantitative reverse transcription polymerase chain reaction (qRT-PCR, performed by Quintiles/Expression Analysis, Durham, NC)89. Standard TaqManTM Assays (Applied Biosystems/ThermoFisher Scientific, Foster City, CA) were used to assess the expression of 93 genes selected based on their selectivity and sensitivity to important hepatic receptors known to be modulated by environmental chemicals; importance in human hepatocyte functionality; and hepatotoxicity. […]
On to `Cc1cc(=O)[nH]c(=S)[nH]1`, for which the call was inactive.

For `CCCCc1ccc2c(n1)[C@@H](c1ccc(OC)cc1C[C@H](C)C(=O)O)[C@H](C(=O)O)[C@H]2c1ccc2c(c1)OCO2`, the outcome was inactive.

`O=c1c(O)c(-c2ccc(O)c(O)c2)oc2cc(O)cc(O)c12`: the call was inactive.

On to `C[Si]1(C)O[Si](C)(C)O[Si](C)(C)O[Si](C)(C)O1`, for which the outcome was inactive.

Take `CC(=O)Oc1ccccc1C(=O)O`: the call was inactive.

Regarding `Cc1c(C(=O)O)c(O)cc2c1C(=O)c1c(O)c([C@@H]3O[C@H](CO)[C@@H](O)[C@H](O)[C@H]3O)c(O)c(O)c1C2=O`, the compound was classed as inactive.

By AC50 is commonly meant the midpoint of the concentration-response curve, whichever way the signal moves. For the compound `CN1CCN(Cc2cc(-c3ccc4[nH]c(=O)oc4c3)co2)[C@@H](c2ccc(F)cc2)C1`, the AC50 was 88.5 µM (active).

Take `Cc1ccc(N(C)C)cc1`: the compound was classed as inactive.

On to `CC(=O)C(C)=CC1C(C)=CCCC1(C)C` (stereo not given), for which the outcome was inactive.

Regarding `FC(F)(F)C(F)(F)C(F)(F)C(F)(F)C(F)(F)C(F)(F)CCI`, the compound was called inactive.

On to `Nc1ccc(S(=O)(=O)c2ccc(N)cc2)cc1`, for which the compound was called inactive.

For the compound `O=C(N[C@@H](Cc1ccccc1)[C@@H](O)C(=O)N1C[C@@H](O)[C@@H](O)C1)c1cc2cc(Cl)ccc2[nH]1`, the outcome was inactive.

`COC(=O)c1ccc(O)cc1`: the compound was called inactive.

Take `Nc1ccc2c(c1)C(=O)c1ccccc1C2=O`: the AC50 is 13.2 µM (active).

As to `Cc1cccc([N+](=O)[O-])c1C`, the compound was classed as inactive.

Regarding `O=C(O)Cc1ccccc1Nc1c(Cl)cccc1Cl`, the call was inactive.

For `CCCCOC(=O)CCCCCCCCC(=O)OCCCC`, the compound was classed as inactive.

On to `CCCCCC(=O)O`, for which the compound was classed as inactive.

As to `COCCOC[C@H](CC1(C(=O)NC2CCC(C(=O)O)CC2)CCCC1)C(=O)Oc1ccc2c(c1)CCC2` (stereo not given in full), the outcome was inactive.

Take `Cc1oc(-c2ccccc2)nc1CCOc1cccc2c1ccn2CCC(=O)O`: the AC50 is 1.1 µM (active).

In the case of `CCc1c(C(=O)NN2CCCCC2)nn(-c2ccc(Cl)cc2Cl)c1-c1ccc(Br)cc1`, the AC50 was 22.1 µM (active).

On to `NC(=O)Cn1c(=O)cc(CCN2CCN(c3nccc4sccc34)CC2)c2ccc(F)cc21`, for which the compound was called inactive.

`CCNc1cccc(C)c1`: the call was inactive.

For `O=c1[nH]cc(F)c(=O)[nH]1`, the AC50 was 76 µM (active).

For the compound `CCOC(=O)C(C)(C)Oc1ccc(Cl)cc1`, the AC50 was 24.6 µM (active).

Regarding `COc1cc(-c2nc(NC(=O)c3cc4cc(C)cc(C)c4n3CC(=O)O)sc2CCC2CCCCC2)c(OC)cc1Cl`, the AC50 was 24.4 µM (active).

With `Cc1cccc(C)c1O`, the result was inactive.

For `CC(C)c1ccc(C(=O)N=C(N)N)cc1S(C)(=O)=O`, the AC50 was 0.362 µM (active).

Turning to `CCCCCCCCCCCC(=O)OC`, the compound was called inactive.

As for `Cc1nc(C)nc(N2C[C@@H](C)N(c3ccnc([C@@H](C)O)n3)[C@@H](C)C2)n1`, the compound was called inactive.

With `CCCCCCCCCCO`, the compound was classed as inactive.

For `CNCc1cc(F)ccc1Oc1ccc(Cl)c(Cl)c1`, the compound was called inactive.

Regarding `Cc1ccc(Cl)cc1`, the outcome was inactive.

As for `COc1ccc(C)cc1N`, the result was inactive.

In the case of `c1cc(-c2ccncc2)ccn1`, the compound was called inactive.

Consider `CCCCN(CCCC)CCCC`, for which the compound was called inactive.

Turning to `COc1ccc(S(=O)(=O)N2C(=O)[C@@](c3ccccc3OC)(N3C[C@H](O)C[C@H]3C(=O)N(C)C)c3cc(Cl)ccc32)c(OC)c1`, the AC50 was 13.9 µM (active).

On to `CCCCCCCCCCC`, for which the compound was called inactive.

As for `Cc1ccc2ncccc2c1`, the call was inactive.

As to `O=[N+]([O-])C(CO)(CO)CO`, the outcome was inactive.
